Screening data: PubChem, several laboratories
In the library only some 2.7% were active in any assay of this set; here they are far more common.
ERa coact inh: ERα–SRC-1 coactivator interaction inhibitors, primary screen, biochemical, TR-FRET, ERα LBD, estradiol-bound; TR-FRET ER-alpha LBD / SRC-1 peptide; inhibition, % at 25.6 µM; actives 1.7% (n = 86,000); AID 629, 2007; in the data active means inhibition above about 50%;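 further: 0% = receptor plus peptide control and 100% = peptide only without receptor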
Target sequence (P03372 whole entry, looked up, the tested form may be a part): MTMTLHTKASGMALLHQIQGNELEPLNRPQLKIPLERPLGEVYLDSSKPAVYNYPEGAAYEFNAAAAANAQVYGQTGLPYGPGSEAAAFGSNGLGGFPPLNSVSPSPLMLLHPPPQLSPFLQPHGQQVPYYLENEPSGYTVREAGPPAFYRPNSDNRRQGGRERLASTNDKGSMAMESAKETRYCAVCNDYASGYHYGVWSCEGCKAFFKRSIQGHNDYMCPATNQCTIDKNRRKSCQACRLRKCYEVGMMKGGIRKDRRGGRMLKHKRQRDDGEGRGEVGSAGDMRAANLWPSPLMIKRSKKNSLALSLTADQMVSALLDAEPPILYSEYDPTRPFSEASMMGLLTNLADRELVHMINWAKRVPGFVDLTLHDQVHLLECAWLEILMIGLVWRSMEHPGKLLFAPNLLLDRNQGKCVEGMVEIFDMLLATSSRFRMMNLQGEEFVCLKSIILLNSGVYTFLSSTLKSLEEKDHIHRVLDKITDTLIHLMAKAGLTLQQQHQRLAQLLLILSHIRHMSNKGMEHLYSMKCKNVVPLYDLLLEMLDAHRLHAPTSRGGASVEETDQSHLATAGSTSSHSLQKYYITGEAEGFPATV
ERb coact inh: inhibitors of ERβ-SRC1 coactivator interaction, primary screen, biochemical, TR-FRET, ERβ LBD, SRC-1 peptide | Estrogen receptor beta (Homo sapiens), Q92731 | TR-FRET ER-beta LBD / SRC1-Cy5 peptide binding; receptor agonist-loaded with 1 µM estradiol | inhibition, % at 25.6 µM | actives 1.3% (n = 86,000);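 active means compounds whose percent inhibition of the receptor-coactivator binding signal exceeds about 50% in the single-dose screen, limit read from the data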;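 further: 0% = receptor plus peptide wells without compound and 100% = peptide-only wells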
MRP1 act: H69AR viability gain despite doxorubicin, primary screen, MRP-1 activator project, H69AR cells, CellTiter-Glo. actives 0.61% (n = 140,000). AID 799, 2007. viability increase, % at 10 µM. viability rescue;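 active means viability gain under doxorubicin at or above a set limit, the compound median plus 3 SD, cut at about 4.7% in these data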;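 further: MRP-1 overexpressing cells given doxorubicin 25 µM after compound pretreatment; 18-22 h compound pretreatment then 72 h with doxorubicin before readout; 0% = doxorubicin-only wells and 100% = vehicle-treated cells without doxorubicin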
MRP resist rev: reversal of MRP1-mediated doxorubicin resistance, primary screen, H69AR cells, doxorubicin co-treatment | H69AR cells + 2 uM doxorubicin, CellTiter-Glo, 72 h | differential viability (reversal), % at 10 µM | actives 0.04% (n = 85,000) | AID 602, 2007;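 active means viability drop by adding the cancer drug above about 55%, with treated viability meeting a 40% cutoff, limit read from the data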;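 further: viability without doxorubicin minus viability with 2 µM doxorubicin for each compound; larger differential means the compound sensitizes cells more to doxorubicin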
ERa SRC1 pot: enhancers of ERα–SRC-1 coactivator binding, primary screen, biochemical, TR-FRET, ERα LBD, low estradiol | Estrogen receptor (Homo sapiens), P03372 | TR-FRET ERalpha-LBD/SRC-Cy5 coactivator binding, 2 h; 100 = basal binding, no effect | coactivator binding (% of control), % at 25.6 µM | actives 1.3% (n = 86,000); in the data active means activity above about 200%;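 further: binding measured in presence of low estradiol as agonist stimulus; 0% = peptide alone without receptor and 100% = receptor with peptide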
An asterisk follows results filed as active; · = not tested or not shown; [ ] = another dose, or the depositor's remark.

SMILES	ERa coact inh	ERb coact inh	MRP1 act	MRP resist rev	ERa SRC1 pot
CCn1c2ccccc2c2cc(NC(=O)CSc3nnc(-c4ccc(OC)cc4)n3N)ccc21	67.6*	16.1	-3.3	-11.1	58.8
Cc1ccnc(SCc2cc(=O)c(OC(=O)c3ccc(Cl)c([N+](=O)[O-])c3)co2)n1	·	·	-1.5	·	·
CCOC(=O)C(C(=O)Nc1nc2ccccc2s1)C1CCCCC1 (centres undefined)	8.2	-10.8	7.1*	-13.2	93.4
COCN(C#N)c1nc(OC)nc(OC)n1	10.0	55.1*[fluorescence artefact?]	1.1	8.7	109.7
O=Cc1cn(-c2ccccc2)nc1-c1cc2c(ccc3ccccc32)oc1=O	51.6*	38.3	-1.6	18.8	229.8*[fluorescence artefact?]
Cc1ccc(C(=O)CSc2nc(-c3ccccc3)ccc2C#N)cc1	·	·	-1.1	·	·
O=C(Nc1nc(=O)n(C(=O)C2CC2)s1)c1ccccc1	·	·	6.8*	·	·
CC(Sc1nncn1C)C(=O)Nc1ccc(Cl)cn1 (centres undefined)	·	·	4.9*	·	·
O=C(Nc1ccc2c(c1)C(=O)N(c1ccccc1)C2=O)C1CCCO1 (centres undefined)	-4.2	-11.6	-2.6	10.4	105.5
COc1ccc(N2CCN(c3ncnc4c3[nH]c3ccccc34)CC2)cc1	-7.9	-9.2	-1.4	11.1	93.3
O=C(Nc1ccc2c(c1)OCO2)c1cccc2c1C(=O)N(Cc1cccnc1)C2	76.7*[fluorescence artefact?]	61.3*	0.0	3.6	32.4
Cc1ccc(/C=C2/SC(=S)N(CCC(=O)N3CCN(c4ccccc4)CC3)C2=O)cc1	·	·	3.5	·	·
CCn1c(=N)c(C(N)=O)cc2c(=O)n3cccc(C)c3nc21	50.0*	36.8	·	1.9	64.7
CCOC(=O)c1cc2c(c(CSc3nc4ccccc4c(=O)n3Cc3ccco3)c1)OCOC2	8.8	36.8	-1.9	-5.7	336.8*
O=C(/C=C/c1ccccc1)n1cnnc1SC/C=C/c1ccccc1	·	·	4.7*	·	·
CC(C)Oc1ccc(CSC(=N)N)cc1	·	·	7.9*	·	·
CCOC(=O)c1sc(NC(=O)c2ccc(S(=O)(=O)N3CCCCC3)cc2)nc1-c1ccccc1	·	·	0.5	·	·
CCOc1ccc(CCNC(=O)c2cc3ccccn3n2)cc1OCC	-5.6	0.8	-1.4	18.0	118.1
COCCOC(=O)c1[nH]c2c(c1C)C(=O)CC(c1ccco1)C2 (centres undefined)	51.3*	50.0	-4.1	-24.9	138.8
C=CCn1c(COc2cccc(C)c2)nnc1SCC(=O)NC(=O)NCc1ccco1	61.3*	41.3	-0.6	7.0	76.9
Cc1cc(C)n(-c2ccc(C(=O)OCC(=O)NCc3ccc(F)cc3)cc2)n1	·	·	-0.5	·	·
Cc1cc(C)n(CCC(=O)N/N=C/c2ccc(O)cc2O)n1	·	·	4.4	·	·
Cc1cccc(NC(=O)Cn2c(=O)n(Cc3ccco3)c(=N)c3c4c(sc32)COC(C)(C)C4)c1	-3.4	0.8	9.4*	-2.5	115.4
Cn1nc(N)c2c(-c3ccc(Cl)cc3)c(C#N)c(N)nc21	·	·	-4.0	·	·
CCOC(=O)N1CCN(S(=O)(=O)c2ccc(F)cc2)CC1	-8.1	-7.5	0.3	11.6	106.5
SMILES	ERa coact inh	ERb coact inh	MRP1 act	MRP resist rev	ERa SRC1 pot
COC(=O)/C(=C(/F)Sc1cc(C)c(O)c(C)c1)C(F)(F)F	41.0	29.3	-1.1	0.7	23.0
CCOCCCn1c(=N)c(C(=O)NCc2ccc3c(c2)OCO3)cc2c(=O)n3cccc(C)c3nc21	30.1	29.0	-5.7	-4.6	92.2
Nc1ccc2nc(-c3cccnc3)[nH]c2c1	·	·	-2.2	·	·
CCOc1ccc(C(=O)Nc2ccc(NC(=O)c3ccco3)c(Cl)c2)cc1Br	·	·	-2.5	·	·
CCN1C(=O)/C(=C/c2ccc(N3CCCC3)cc2)NC1=S	·	·	-2.2	·	·
CSc1nc2ccccc2n1Cc1cccc([N+](=O)[O-])c1	·	·	-1.8	·	·
O=C(Nc1ccc(-c2nc3c(ccc4ccccc43)o2)cc1)c1ccco1	32.0	7.9	-1.9	-7.4	112.7
COc1nnc(-c2ccc(C)c(S(=O)(=O)NCCO)c2)c2ccccc12	57.7*	63.8*[fluorescence artefact?]	-0.2	10.3	76.7
CCN(CC)S(=O)(=O)c1ccc(C(=O)NCc2ccc3c(c2)cc(C)n3C)cc1	-1.1	-6.8	1.9	-7.4	141.1
Nc1ccc2nc(-c3ccccn3)[nH]c2c1	96.5*[fluorescence artefact?]	76.2*[fluorescence artefact?]	-2.6	-20.8	11.5
Cc1c(NC(=O)CSc2ccc(Cl)cc2)cccc1-c1nc2ncccc2o1	·	·	6.2*	·	·
Cc1cc2ccccc2n1CCNC(=O)Cc1cccc2ccccc12	-0.3	5.3	-2.0	11.6	211.7*
O=C(Oc1ccccc1)N1CCN(c2ccc(F)cc2)CC1	-7.5	-9.2	0.0	21.4	101.6
Cc1ccc(S(=O)(=O)N2CCC(C(=O)N[C@H](C(=O)NC3CCS(=O)(=O)C3)C(C)C)CC2)cc1 (some centres undefined)	·	·	-0.6	·	·
CCc1ccc(CNc2ccc(O)cc2)cc1	26.2	55.5*[fluorescence artefact?]	-3.7	-6.7	70.7
COc1ccc(-c2ccc(C#N)c(SCC(=O)OCc3ccccc3)n2)cc1OC	-1.2	43.4	-0.2	-1.3	205.6*[fluorescence artefact?]
Nc1ccc2nc(-c3cccs3)[nH]c2c1	43.2	56.3*[fluorescence artefact?]	-5.0	-22.6	71.6
Cc1cc(C)c2[nH]c(=O)c(CN(Cc3cccs3)C(=S)NCC3CCCO3)cc2c1 (centres undefined)	·	·	1.4	·	·
CC1(C)CC(=O)C=C(NC2CCCCCCC2)C1	95.3*[fluorescence artefact?]	1.7	-0.6	16.0	109.3
N#Cc1ccc(-c2ccc3c(c2)OCO3)nc1SCC(=O)OCc1ccccc1	17.3	-4.7	-3.4	20.0	245.9*[fluorescence artefact?]
CCOC(=O)N1CCN(S(=O)(=O)c2ccc(C(=O)Nc3nc4ccc(F)cc4s3)cc2)CC1	-4.9	4.9	-5.3	1.8	377.0*
CCN1C(=O)c2cccc3c(NC(=O)c4ccc(OC)c(OC)c4)ccc1c23	-10.8	0.3	-2.9	2.5	115.5
CCOC(=O)N1CCN(C(=O)CSc2nnc(COc3ccc(Cl)cc3)o2)CC1	2.6	-7.0	5.8*	1.7	118.5
O=C(O)c1ccc(N/N=C/c2ccc(F)c(F)c2)cc1	·	·	7.3*	·	·
Cc1cccc(-n2ncc3c(N4CCCC4)ncnc32)c1	1.4	1.6	-1.2	-15.4	96.2
SMILES	ERa coact inh	ERb coact inh	MRP1 act	MRP resist rev	ERa SRC1 pot
Cc1nn(-c2ccc(Cl)cc2)c2sc(C(=O)N3CCN(c4ccccn4)CC3)cc12	14.0	4.0	-0.5	-2.0	452.4*
CCn1c(-c2ccccc2)ccc(C#N)c1=O	·	·	-0.2	·	·
CCOc1ccc(-n2nc3c(-n4ncc(C#N)c4N)nnc(C)c3c2C)cc1	-4.7	-2.5	·	-4.1	85.0
Cn1c(=O)c(NCCc2ccccc2)c2c3c(cccc31)C(=O)c1ccccc1-2	-4.4	7.5	-3.6	63.7*	97.0
CCSC(SCC)[C@H](O)[C@@H](O)[C@H](O)[C@H](O)CO	-5.5	1.2	0.9	3.0	774.5*[fluorescence artefact?]
CC(C)CN(CCC(=O)O)CC(C)C	-2.2	60.4*	3.4	-17.3	110.5
COc1ccc(O[C@H]2C=C[C@@H](c3ccccc3)O[C@@H]2CO/N=C(\C)CCN2CCCCc3nc(C)c(C)cc32)cc1	·	·	-3.6	·	·
